Bioassay records from PubChem.
TMEM16A inh – inhibitors of mouse TMEM16A calcium-activated chloride channel; 310,000 compounds, 1.2% hits; normalized B-score (activity score, 25-100; higher = stronger inhibition) at 10 µM; Q8BHY3; AID 588511; HEK293 TMEM16A/YFP iodide influx fluorescence, ionomycin;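 active = ratio plate-corrected score three or more library SD toward inhibition, starting fluorescence score within five deviations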;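 also: score derived from kinetic fluorescence span divided by baseline fluorescence per well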
Target sequence (Q8BHY3 whole entry, looked up): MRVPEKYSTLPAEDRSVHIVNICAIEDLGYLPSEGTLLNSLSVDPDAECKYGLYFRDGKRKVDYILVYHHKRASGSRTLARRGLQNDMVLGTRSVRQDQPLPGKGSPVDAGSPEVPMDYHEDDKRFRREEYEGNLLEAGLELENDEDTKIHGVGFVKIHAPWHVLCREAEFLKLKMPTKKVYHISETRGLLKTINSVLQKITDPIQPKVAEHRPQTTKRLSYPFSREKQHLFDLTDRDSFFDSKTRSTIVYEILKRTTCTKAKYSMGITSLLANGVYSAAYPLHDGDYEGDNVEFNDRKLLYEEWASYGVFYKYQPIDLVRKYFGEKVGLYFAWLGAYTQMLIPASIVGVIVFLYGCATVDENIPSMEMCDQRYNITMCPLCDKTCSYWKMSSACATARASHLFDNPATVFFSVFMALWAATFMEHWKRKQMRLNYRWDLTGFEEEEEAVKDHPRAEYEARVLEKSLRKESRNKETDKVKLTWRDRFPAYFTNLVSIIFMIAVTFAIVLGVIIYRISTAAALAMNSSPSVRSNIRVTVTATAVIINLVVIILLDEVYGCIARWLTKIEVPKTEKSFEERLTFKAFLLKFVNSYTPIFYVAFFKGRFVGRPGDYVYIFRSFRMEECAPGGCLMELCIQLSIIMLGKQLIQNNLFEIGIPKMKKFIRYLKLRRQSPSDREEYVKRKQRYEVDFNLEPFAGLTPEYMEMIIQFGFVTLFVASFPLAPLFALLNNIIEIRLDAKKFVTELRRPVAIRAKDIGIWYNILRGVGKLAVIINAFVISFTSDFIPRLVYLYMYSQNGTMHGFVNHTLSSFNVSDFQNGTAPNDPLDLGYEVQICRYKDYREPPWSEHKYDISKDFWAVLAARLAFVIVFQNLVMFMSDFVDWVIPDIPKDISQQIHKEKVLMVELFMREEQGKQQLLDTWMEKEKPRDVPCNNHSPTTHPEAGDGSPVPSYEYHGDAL
CRFR2-BP ag – CRF-BP/CRF-R2 complex agonism; AID 588473; 350,000 compounds, 0.46% hits; activation, % at 13.2 µM; HEK293 CRF-R2/CRF-BP, calcium dye fluorescence (FLIPR); percent of saturating CRF peptide response;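 active = activation of at least 50%, plus an integration ratio under a set limit after plate pattern correction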
CRFBP-R2 block – antagonists of CRF-binding protein/CRF-R2 receptor complex; HEK293 CRF-R2/CRF-BP, CRF-induced calcium fluorescence; inhibition, % at 11.8 µM; 350,000 compounds, 0.59% hits;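 active = inhibition of the ligand-induced calcium signal above about 50% at the single tested concentration, limit read from the data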
ANO1 activ – activators or potentiators of mouse TMEM16A chloride channel; 340,000 compounds, 0.3% hits; B-score at 10 µM; Q8BHY3; HEK293 TMEM16A/YFP-H148Q/I152L, iodide quench fluorescence; stronger effect = lower value;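 active = fluorescence-ratio B-score plate-corrected deviation score at least 3 library SD below zero, with starting fluorescence score within 5 deviations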;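 also: channel opened by trigger with iodide after compound preincubation; score built on the fluorescence ratio of max minus min over baseline; more negative score means more quench and so TMEM16A activation or potentiation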
MPTP inh – permeability transition pore inhibition. inhibition, % at 10 µM. 360,000 compounds, 1.4% hits. isolated mouse mitochondria, Ca2+ swelling absorbance, 30 min;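 active = inhibition of 50% or more, scaled per plate between neutral and stimulator controls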
GRIN3A LBD mod – modulators (binders) of human NR3A ligand-binding domain | NR3A LBD differential scanning fluorimetry, Tm shift; 0% = protein alone, 100% = glycine-bound protein | Tm shift relative to glycine control, % at 25 µM | 340,000 compounds, 2.5% hits | AID 1259313;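 active = melting temperature shift of at least 10% of the positive control shift, at one fixed dose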
MPTP counter – Rhodamine 123 counter-screen of mitochondrial pore hits | isolated mitochondria, membrane potential, Rhodamine 123 fluorescence | 5,000 compounds, 78% hits | inhibition, % at 10 µM | shares compounds with MPTP inh | AID 624504; in the data active = inhibition above about 22%
A number is an active result. Most compounds without a hit are left out; they make up all but 5.1% or so of the library.

Screening O=C(CCNC(=O)c1ccc(Cl)cc1)NCC(c1ccco1)N1CCCCC1 (stereo unspecified) returned TMEM16A inh inactive, CRFR2-BP ag inactive, CRFBP-R2 block inactive, ANO1 activ inactive, MPTP inh inactive and GRIN3A LBD mod inactive.
Screening Nc1ccc(C23CC4CC(CC(CO)(C4)C2)C3)cc1 returned TMEM16A inh inactive, CRFR2-BP ag inactive, CRFBP-R2 block inactive, ANO1 activ inactive, MPTP inh inactive and GRIN3A LBD mod inactive.
For O=C(Cc1csc(NC(=O)Nc2ccc(Cl)cc2)n1)NC1CCCC1 the results were TMEM16A inh inactive, CRFR2-BP ag inactive, CRFBP-R2 block inactive, ANO1 activ inactive, MPTP inh 94.3, GRIN3A LBD mod 13.4 and MPTP counter 80.5.
Screening COc1ccc(C(=O)Nc2ccc(Cl)c(S(=O)(=O)N3CCOCC3)c2)cc1 returned CRFR2-BP ag inactive, CRFBP-R2 block inactive, ANO1 activ inactive, MPTP inh inactive and GRIN3A LBD mod inactive.
O=C(COc1ccc(-n2ccnc2)cc1)Nc1cccc(Cl)c1 was read as TMEM16A inh 25, CRFR2-BP ag inactive, CRFBP-R2 block inactive, ANO1 activ inactive, MPTP inh 89, GRIN3A LBD mod inactive and MPTP counter 57.
For CN1C(=O)/C(=C/c2cc(N=Nc3ccccc3)ccc2O)SC1=S the results were TMEM16A inh 100, CRFR2-BP ag inactive, CRFBP-R2 block inactive, ANO1 activ inactive, MPTP inh 95, GRIN3A LBD mod 372 and MPTP counter 61.
COc1ccc(-c2nn(-c3ccccc3)cc2/C=N/N=C(N)N)cc1OC was read as TMEM16A inh inactive, CRFR2-BP ag inactive, CRFBP-R2 block inactive, ANO1 activ inactive, MPTP inh 89, GRIN3A LBD mod inactive and MPTP counter inactive.
For Cc1cc(C)c2nc(NC(=O)c3ccc([N+](=O)[O-])o3)sc2c1 the results were TMEM16A inh inactive, CRFR2-BP ag inactive, CRFBP-R2 block inactive, ANO1 activ inactive, MPTP inh inactive and GRIN3A LBD mod inactive.
For COc1ccc(C)cc1Nc1n[n+](-c2ccccc2)c(-c2ccc(NC(C)=O)cc2)s1 the results were TMEM16A inh inactive, CRFR2-BP ag inactive, CRFBP-R2 block inactive, ANO1 activ inactive, MPTP inh inactive and GRIN3A LBD mod inactive.
Screening COC(=O)/C=c1/s/c(=C(/C#N)C(=O)N2CCCCC2)n(-c2ccccc2)c1=O returned TMEM16A inh inactive, CRFR2-BP ag inactive, CRFBP-R2 block inactive, ANO1 activ inactive, MPTP inh inactive and GRIN3A LBD mod inactive.
`Fc1cccc2sc(Nc3nc4c(F)cccc4s3)nc12` gave TMEM16A inh inactive, CRFR2-BP ag inactive, CRFBP-R2 block inactive, ANO1 activ inactive, MPTP inh 56, GRIN3A LBD mod inactive and MPTP counter 69.
For S=C(Nc1ccc(Cl)cc1Cl)NC1CCCCC1 the results were TMEM16A inh inactive, CRFR2-BP ag inactive, CRFBP-R2 block inactive, ANO1 activ inactive, MPTP inh 86, GRIN3A LBD mod inactive and MPTP counter 109.
For CCOP(=O)(OCC)c1nc(-c2ccccc2)oc1N1CCCCC1 the results were TMEM16A inh inactive, CRFR2-BP ag inactive, CRFBP-R2 block inactive, ANO1 activ inactive, MPTP inh inactive and GRIN3A LBD mod inactive.
`N#CC(c1cccc(Cl)c1)c1ccc2c(C(F)(F)F)cc(C(F)(F)F)nc2n1` (stereo unspecified) gave TMEM16A inh 100, CRFR2-BP ag inactive, CRFBP-R2 block inactive, ANO1 activ -4.8, MPTP inh 114.2, GRIN3A LBD mod inactive and MPTP counter 89.5.
`O=c1oc2ccccc2c(Nc2cccc3ccccc23)c1[N+](=O)[O-]` gave TMEM16A inh inactive, CRFR2-BP ag inactive, CRFBP-R2 block inactive, ANO1 activ inactive, MPTP inh 67, GRIN3A LBD mod inactive and MPTP counter 79.
COc1cc(/C=C2\SC(=S)N(CC(=O)Nc3cccnc3)C2=O)cc(OC)c1OC was read as TMEM16A inh inactive, CRFR2-BP ag inactive, CRFBP-R2 block inactive, ANO1 activ inactive, MPTP inh inactive and GRIN3A LBD mod inactive.
Fc1ccc(NC(=S)Nc2ccc(F)c(Cl)c2)cc1Cl was read as TMEM16A inh 100, CRFR2-BP ag inactive, CRFBP-R2 block inactive, ANO1 activ -10.3, MPTP inh 91.6, GRIN3A LBD mod 12.3 and MPTP counter 88.8.
For CCOc1cccc(CN2CCN(c3cccc(C(F)(F)F)c3)CC2)c1O the results were TMEM16A inh inactive, CRFR2-BP ag inactive, CRFBP-R2 block inactive, ANO1 activ inactive, MPTP inh inactive and GRIN3A LBD mod inactive.
For COc1ccc(C(=O)Nc2oc(-c3ccccc3)c(-c3ccccc3)c2C#N)cc1 the results were TMEM16A inh inactive, CRFR2-BP ag inactive, CRFBP-R2 block inactive, ANO1 activ inactive, MPTP inh inactive and GRIN3A LBD mod inactive.
Screening Cc1cn([C@H]2C[C@H](O)[C@@H](CNC/C=C/c3ccccc3[N+](=O)[O-])O2)c(=O)[nH]c1=O returned CRFR2-BP ag inactive, CRFBP-R2 block inactive and MPTP inh inactive.
`CCN(C(=O)COC(=O)c1cc2ccccc2cc1O)C1CCS(=O)(=O)C1` (stereo unspecified) gave TMEM16A inh inactive, CRFR2-BP ag inactive, CRFBP-R2 block inactive, ANO1 activ inactive, MPTP inh inactive and GRIN3A LBD mod inactive.
For COc1ccc(C(CNC(=O)C(C)c2ccc3cc(OC)ccc3c2)N(C)C)cc1 (stereo unspecified) the results were TMEM16A inh inactive, CRFR2-BP ag inactive, CRFBP-R2 block inactive, ANO1 activ inactive, MPTP inh inactive and GRIN3A LBD mod inactive.
`CCN(CC)c1ccc(C=C2SC(=S)NC2=O)cc1` gave CRFR2-BP ag 168, CRFBP-R2 block inactive, ANO1 activ -5.1, MPTP inh 64, GRIN3A LBD mod inactive and MPTP counter 78.
`O=C(/C(=N\Nc1ccc([N+](=O)[O-])cc1)Sc1nnnn1-c1ccccc1)c1ccccc1` gave TMEM16A inh inactive, CRFR2-BP ag inactive, CRFBP-R2 block inactive, ANO1 activ inactive, MPTP inh 94, GRIN3A LBD mod inactive and MPTP counter 90.
Screening Cc1cc2c3c(c1)C(C)(c1ccccc1)CC(C)(C)N3C(=O)C21C(C#N)=C(N)OC2=C1C(=O)CC(C)(C)C2 (stereo unspecified) returned TMEM16A inh inactive, CRFR2-BP ag inactive, CRFBP-R2 block inactive, ANO1 activ inactive, MPTP inh inactive and GRIN3A LBD mod inactive.
Screening CCCCCCCn1c(=N)n(CC(=O)c2ccco2)c2ccccc21 returned TMEM16A inh inactive, CRFR2-BP ag inactive, CRFBP-R2 block inactive, ANO1 activ inactive, MPTP inh 83, GRIN3A LBD mod inactive and MPTP counter 41.
For CS(=O)(=O)NN1C(=O)c2ccccc2NC1c1cccc(O)c1 (stereo unspecified) the results were TMEM16A inh inactive, CRFR2-BP ag inactive, CRFBP-R2 block inactive, ANO1 activ inactive, MPTP inh inactive and GRIN3A LBD mod inactive.
